# From PubChem BioAssay AID651815 (National Center for Advancing Translational Sciences (NCATS), 2012)
# Values joined by “and” are separate entries in the source; they are usually repeats but may differ in a detail not shown here. Equal entries are not always repeated. Screen size: about 2,100 compounds; about 1,100 (52%) were called active. Not shown: some 29% with an inconclusive outcome. The set was probably picked from earlier hits. The list shows a part of the results. Values without a mark were called inactive. Calls follow the shape of the dose curve; as a rule, active = well fitted inhibition curve with a large enough effect; inconclusive = small, poorly fitted or top-dose-only effect; inactive = no such curve, though single readings can be large or run the other way.
# Biological target: DNA dC->dU-editing enzyme APOBEC-3F (Homo sapiens) (UniProt Q8IUX4)
# Sequence (Q8IUX4 whole entry, looked up): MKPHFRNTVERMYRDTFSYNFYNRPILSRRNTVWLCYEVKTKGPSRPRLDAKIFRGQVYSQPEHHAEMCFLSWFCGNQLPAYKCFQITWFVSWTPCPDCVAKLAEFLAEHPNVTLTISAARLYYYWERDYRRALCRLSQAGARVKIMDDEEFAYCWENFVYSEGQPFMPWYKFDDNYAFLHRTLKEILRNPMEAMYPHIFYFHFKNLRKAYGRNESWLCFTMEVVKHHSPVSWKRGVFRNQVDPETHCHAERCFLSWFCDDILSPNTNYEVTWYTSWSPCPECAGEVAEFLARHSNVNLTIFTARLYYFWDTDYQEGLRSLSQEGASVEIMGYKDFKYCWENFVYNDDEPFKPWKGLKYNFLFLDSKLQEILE
# Test: qHTS for inhibitors of Vif-A3F interactions: Cherry picks counterscreen; also: nearly all actives have a fitted effect of over 65% in size
# Details: HeLa A3F-eYFP/Vif cells, eYFP fluorescence, 24 h; series mostly up to 46.1 µM; activity, negative = inhibitor: at the top concentration
# Outline: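 HeLa cells stably expressing A3F-eYFP and Vif, cultured overnight, then treated 24 h at 37 degrees C with compounds at several concentrations; yellow fluorescence (488 nm Ex/500-530 nm Em) imaged on Acumen; MG132 positive control.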
# % is scaled to controls: 0 for no effect and ±100 for the full control effect; potency is read from the fitted curve at half-maximal effect.
SMILES,"activity, negative = inhibitor",Potency
Cc1ccc(NC(=S)N/N=C2\CCCCC2C)cc1 (centres undefined),13.9%,–
O=C(Cc1n[nH]c(=O)c2ccccc12)OCC(=O)c1ccc2c(c1)OCCO2,–,2.8 µM (active)
Cc1cccc2cc3c(N)c(C(=O)N4CCCc5ccccc54)sc3nc12,–,20.6 µM (active)
Cc1cccc(C(=O)Nc2nnc(C3=COCCO3)o2)c1,-6.45%,–
COC(=O)Cn1c(C)c(/C=C/c2cc[n+](C)cc2)c2ccccc21,–,9.2 µM (active)
COc1cc(C2Oc3ccccc3C=C2[N+](=O)[O-])cc(OC)c1OC (centres undefined),–,15.8 µM (active)
N#CCC(=O)N/N=C/c1ccc(N2N=C(c3ccccc3)CC2c2ccccc2)cc1 (centres undefined),–,16.4 µM (active)
CCOc1cc(/C=C2\CCC/C(=C\c3cc(Cl)c(O)c(OCC)c3)C2=O)cc(Cl)c1O,–,12.5 µM (active)
CCCCCCc1cc2cc(-c3nnc(-c4ccccc4O)o3)c(=O)oc2cc1O,33.9%,–
Cc1cc2nc(SCCOC(=O)Nc3cccc(Cl)c3)nc(C)c2cc1C,-6.26%,–
CCSC1=N/C(=C\C=C2/Oc3ccccc3N2CC)C(=O)S1,–,14.6 µM (active)
COc1cc(C(=O)OCC(=O)Nc2ccc(N3CCOCC3)cc2)ccc1OCC(C)C,12% [at 36.9 µM],–
O=C(N/N=C/c1ccc2c(c1)OCO2)c1cc(-c2ccncc2)nc2ccccc12,–,6.27 µM (active)
CC(/C=C/c1ccc(N(C)C)cc1)=N\N=C(/N)SC1CC(=O)N(c2ccc(C(=O)O)cc2)C1=O (centres undefined),-28.3%,–
O=c1oc2c3c4c(cc2c(C(F)(F)F)c1CCN1CCOCC1)CCCN4CCC3,–,3.66 µM (active)
Cc1cc(C)cc(C(=O)N2CC(=O)Nc3ccccc32)c1,–,0.994 µM (active)
Cc1sc2nc(CSc3nnnn3-c3ccc(Cl)cc3)[nH]c(=O)c2c1C,-21.8%,–
CCN1/C(=C\C=C(C(C)=O)C(C)=O)Sc2ccccc21,–,14.6 µM (active)
CN1/C(=C/C=C(C#N)C#N)C(C)(C)c2ccccc21,–,2.91 µM (active)
Cc1ccc(/C=N/NC(=O)c2nc3nc(C)cc(C)n3n2)cc1,7.3%,–
COc1ccc2nc(C)cc(SCC(=O)N/N=C/c3cccc4ccccc34)c2c1,–,6.27 µM (active)
O=C1CN(C(=O)c2cc(Br)c(Br)s2)c2ccccc2N1,–,6.27 µM (active)
CCn1nc(-c2ccccc2)c2nc3ccccc3nc21,–,20.6 µM (active)
CCN(CC)c1ccc(/C=N/NC(=S)NC)c(O)c1,-12.6%,–

SMILES,"activity, negative = inhibitor",Potency
O=C(Cc1nc2ccccc2[nH]c1=O)c1ccc(Cl)cc1,–,8.2 µM (active)
COc1cc(/C=C(/C#N)c2nc3ccccc3[nH]2)ccc1OC(=O)c1ccco1,32.9% [at 36.9 µM],–
Cc1cc(C(=O)N/N=C/c2ccc(C)o2)c2ccccc2n1,–,2.23 µM (active)
Cc1cc(C)nc(Nc2nc(C(N)Cc3ccccc3)cs2)n1 (centres undefined),–,14 µM (active)
CCCNc1c(F)c(F)c2c(C)c3ccccc3nc2c1F,–,15.8 µM (active)
COc1cc(N2CCCC2)c(OC)cc1/C=C1/NC(=S)NC1=O,–,1.58 µM (active)
CCOC(=O)C(=Cc1ccc(-n2cncn2)cc1)C(=O)OCC,–,7.9 µM (active)
COc1ccc(N2CC(C(=O)N/N=C/c3ccc(C)cc3)CC2=O)cc1 (centres undefined),–,3.53 µM (active)
Cc1ccccc1NC(=O)CSC1=C(C#N)C(c2ccsc2)CC(=O)N1 (centres undefined),-26.6% [at 36.9 µM],–
O=c1[nH]c(NCc2ccco2)nnc1Cc1ccccc1Cl,–,12.5 µM (active)
N#CCSc1ccccc1NC(=O)CN1C(=O)NC(CCc2ccccc2)C1=O (centres undefined),-12.4%,–
Cc1cccc(C)c1OCCNC(=O)C(=O)NCc1ccco1,–,2.8 µM (active)
CCN1C(=O)/C(=C/C=C2\N(CC)c3cc(S(=O)(=O)N(C)C)ccc3N2c2ccccc2)SC1=S,–,6.27 µM (active)
COc1cc(Nc2nc3ccccc3n3nnnc23)cc(OC)c1OC,–,13 µM (active)
CNC(=S)N/N=C(\C)c1ccc(Cl)s1,3.84%,–
COc1cc(/C=N/Nc2cc(C)nc(NS(=O)(=O)c3ccccc3)n2)ccc1O,6.94%,–
Cc1ccc2oc(/N=C(\N)NC(=O)C(C)(C)C)nc2c1,0.425%,–
O=C(NNc1ncc(C(F)(F)F)cc1Cl)c1c(Cl)cccc1Cl,–,4.44 µM (active)
CCCC(=O)NC1=C(Cl)C(=O)c2ccccc2C1=O,33.8%,–
CCOc1ccccc1Oc1nc(C)nc2c1oc1ccccc12,–,2.31 µM (active)
COc1ccc(C(=O)C[n+]2cc(Br)cc3ccccc32)cc1,–,16.4 µM (active)
COc1ccccc1CCC(=O)Nc1ccc2c(c1)c(=O)n(C)n2-c1cccs1,–,3.14 µM (active)
Cc1ccc(C=NNC(=O)c2cc(-c3cccnc3)nc3ccccc23)o1,–,8.86 µM (active)
CCOC(=O)c1ccc(NC(=O)CSc2nc(-c3ccc(OC)cc3)cc(C(F)(F)F)c2C#N)cc1,–,23.1 µM (active)

SMILES,"activity, negative = inhibitor",Potency
CC#Cc1cc2c(cc1O)CCC1C2CCC2(C)C(O)CCC12 (centres undefined),–,5.59 µM (active)
C/C(CC(=O)NCc1ccco1)=N\NC(=O)COc1ccc(Cl)cc1Cl,–,12.5 µM (active)
Cc1cc(N/N=C/c2ccc([N+](=O)[O-])o2)nc2ccccc12,–,20.6 µM (active)
COc1ccc(OC)c(Nc2nc(-c3ccncc3)nc3ccccc23)c1,-24.7% [at 36.9 µM],–
COc1ccc(C2=CC(c3ccc(N(C)C)cc3)n3nnnc3N2)cc1 (centres undefined),–,16.4 µM (active)
CCOc1cccc(-n2nnnc2-c2ccc(OC)cc2)c1,–,4.44 µM (active)
Cn1cc(C2=C(c3ccc(Cl)cc3Cl)C(=O)NC2=O)c2ccccc21,–,14.6 µM (active) and 20.6 µM (active)
O=C(CSc1nc2ccc(Nc3nc(N4CCOCC4)nc(N4CCOCC4)n3)cc2s1)Nc1ccccc1F,–,20.6 µM (active)
O=C(Nc1cc(=O)[nH]c(=O)[nH]1)c1cc(Cl)ccc1Cl,–,8.86 µM (active)
O=C1/C(=C/c2ccc(O)cc2)SC(=S)N1Cc1cccnc1,8.88%,–
CCOC(=S)SCC(=O)N1CCc2cc(OC)ccc2C1C1C(=O)CCCC1=O (centres undefined),–,15.8 µM (active)
Cc1cc2nc3c(=O)n(CCc4ccccc4)c(=O)[nH]c3nc2cc1N,–,5.17 µM (active)
Cc1ccccc1C1CC(c2cccs2)=NN1S(C)(=O)=O (centres undefined),-23.5%,–
COc1ccc(N/C=C/C(=O)c2cc(OC)c(OC)c(OC)c2)cc1,–,0.498 µM (active)
COc1cc(-c2noc(C)c2/C=C/c2ccc(OC(C)=O)cc2)cc(OC)c1OC,–,0.627 µM (active)
COC(=O)c1sccc1S(=O)(=O)N(CC(=O)Nc1cc(F)ccc1F)c1ccc(C)c(C)c1,-18.6%,–
O=C1S/C(=C/c2ccc(N3CCOCC3)o2)C(=O)N1Cc1c(F)cccc1Cl,–,2.23 µM (active)
Cc1cc(/C=N/NC(=O)c2cc3ccccc3o2)c(C)n1C,-21.4% [at 36.9 µM],–
COc1ccc2oc(=O)c(-c3nc4ccccc4o3)cc2c1,–,14.6 µM (active)
CN1C(=O)/C(=C/c2ccccc2OCc2ccc(F)cc2)N(C)C1=S,-14.7%,–
COc1ccccc1CNc1nc2ccc(C)cc2n2nnnc12,–,23.1 µM (active)
CCOC(=O)CN1C(=O)S/C(=C/c2ccc(N3CCCCC3)o2)C1=O,–,4.61 µM (active)
Cc1ccc(/C=N/NC(=O)c2ccc3ccccc3c2)s1,–,2.23 µM (active)
Nc1ccccc1/C=C/c1ccnc2ccccc12,–,16.4 µM (active)

SMILES,"activity, negative = inhibitor",Potency
CCCN1CCC(=NNc2ccc(S(=O)(=O)N3CCOCC3)cc2[N+](=O)[O-])CC1,–,3.96 µM (active)
O=C(N/N=C/c1ccc(Cl)cc1)c1cc(-c2cccnc2)nc2ccccc12,–,4.44 µM (active)
COC(=O)c1cc(Nc2nc3ccccc3nc2NS(=O)(=O)c2ccc(C)cc2)ccc1Cl,–,18.4 µM (active)
COc1cc(/C=N/Nc2ccc(Cl)nn2)cc(OC)c1O,0.483% [at 36.9 µM],–
O=C1NC(=Nc2ccc(O)cc2)S/C1=C/c1ccco1,–,12.5 µM (active)
CCOc1ccc(CN2C(=O)c3ccccc3Sc3ccc(C(=O)O)cc32)cc1,–,7.31 µM (active)
Cc1[nH]c2ccccc2c1/C=N/Nc1ccc([N+](=O)[O-])cc1,–,9.2 µM (active)
CCCCOc1ccc(-c2nnn(CC(=O)NCc3ccco3)n2)cc1,–,6.27 µM (active)
CCOC(=O)CCc1ccc(NC(=O)/C=C/c2ccc([N+](=O)[O-])o2)cc1,–,20.6 µM (active)
COc1cc(C(=O)Nc2ccc(C)cc2)c2ccccc2n1,–,1.77 µM (active)
CCOC(=O)COn1c(=O)c(-c2ccc(Br)cc2)[n+]([O-])c2ccccc21,-17.5%,–
CCOc1ccc2nc(NC(=O)c3nc(SC(C)C)ncc3Cl)sc2c1,–,11.6 µM (active)
Nc1cccc(CCc2nc3cc4ccccc4cc3[nH]2)c1,–,4.44 µM (active)
O=C(NCC1CCCO1)c1nn2c(C(F)(F)F)cc(-c3cc(Br)cs3)nc2c1Br (centres undefined),–,11.6 µM (active)
CCOCCC(=O)Nc1ccc2c(c1)c(=O)n(C)n2C/C=C/c1ccccc1,–,15.8 µM (active)
CCNc1cc(N2CCN(C3CCCCC3)CC2)c2noc3c2c1C(=O)c1ccccc1-3,–,13 µM (active)
CCN(CC)c1ccc(/C=C/c2cccc[n+]2C)c(OC)c1,–,15.8 µM (active)
c1ccc(-c2nccc(-c3ccc4c(c3)OCO4)n2)cc1,–,5.59 µM (active)
O=C(N/N=C/c1cccs1)c1n[nH]c2c1CCC2,–,6.27 µM (active)
Cc1noc(C)c1CSc1nc2ccccc2c(=O)n1-c1ccccc1,–,3.53 µM (active)
NC(=O)C1CCN(c2nc3ccccc3nc2NS(=O)(=O)c2ccc(Br)cc2)CC1,–,16.4 µM (active)
C=CCSc1nc2sc3c(c2c(=O)n1CC)CCC3,-15.9%,–
